# Paper PMC7862700, “An all-to-all approach to the identification of sequence-specific readers for epigenetic DNA modifications on cytosine”
# What was measured:
# Test in all cases: DAPPL (digital affinity profiling via proximity ligation, sequencing); 10 mM Tris-HCl pH 7.5, 50 mM NaCl, 1 mM DTT, 4% glycerol, room temperature, 30 min; GST-TFs on glutathione beads, 16-mer random dsDNA library, 0.1% formaldehyde crosslink after washing; high values mean tight binding
# FLI1 = molecular target: T1, FLI1 (Homo sapiens, UniProt Q01543 1-452); conditions: protein: recombinant; tags: N-terminal GST; dsDNA, one strand shown
# T1 sequence: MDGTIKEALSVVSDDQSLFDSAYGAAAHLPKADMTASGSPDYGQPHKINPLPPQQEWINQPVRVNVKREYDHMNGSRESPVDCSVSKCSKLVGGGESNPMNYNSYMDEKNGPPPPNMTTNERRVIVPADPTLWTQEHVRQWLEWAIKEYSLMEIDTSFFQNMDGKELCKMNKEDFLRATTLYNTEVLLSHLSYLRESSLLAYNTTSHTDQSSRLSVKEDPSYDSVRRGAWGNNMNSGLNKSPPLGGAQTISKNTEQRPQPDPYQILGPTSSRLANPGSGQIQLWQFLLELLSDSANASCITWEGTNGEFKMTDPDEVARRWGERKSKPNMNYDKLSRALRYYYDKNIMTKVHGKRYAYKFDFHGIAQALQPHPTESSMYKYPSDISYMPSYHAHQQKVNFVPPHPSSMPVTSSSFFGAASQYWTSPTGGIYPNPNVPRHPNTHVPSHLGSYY
# In short: (§1)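 Pools were built from human transcription factors expressed in yeast as GST fusions, captured on glutathione beads and DNA-barcoded, along with a tag-only sample. Incubation with 200 nmole of a 16-mer random double-stranded DNA library lasted 30 min at room temperature in Tris/NaCl/DTT/glycerol buffer, and was followed by washing, 0.1% formaldehyde crosslinking, proximity ligation, PCR amplification and Illumina NextSeq500 sequencing. Binding signal is the quotient of each hexamer's read frequency for a factor and its frequency for the tag-only sample.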
# ELK1 = molecular target: T2, ELK1 (Homo sapiens, UniProt P19419 1-428); conditions: protein: recombinant; tags: N-terminal GST; dsDNA, one strand shown
# T2 sequence: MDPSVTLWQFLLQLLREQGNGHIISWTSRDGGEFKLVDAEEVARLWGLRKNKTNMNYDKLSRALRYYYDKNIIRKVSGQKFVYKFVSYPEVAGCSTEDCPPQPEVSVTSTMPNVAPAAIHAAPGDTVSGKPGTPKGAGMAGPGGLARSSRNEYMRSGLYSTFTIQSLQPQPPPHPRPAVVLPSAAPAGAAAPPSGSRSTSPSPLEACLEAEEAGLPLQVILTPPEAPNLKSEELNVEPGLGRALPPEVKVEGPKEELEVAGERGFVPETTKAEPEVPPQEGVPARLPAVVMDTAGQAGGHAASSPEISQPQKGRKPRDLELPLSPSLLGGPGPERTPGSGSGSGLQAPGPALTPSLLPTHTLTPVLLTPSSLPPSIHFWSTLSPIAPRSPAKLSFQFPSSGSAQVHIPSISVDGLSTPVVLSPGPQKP
# In short: as §1
# GABPA = molecular target: T3, GABPA (Homo sapiens, UniProt Q06546 1-454); conditions: protein: recombinant; tags: N-terminal GST; dsDNA, one strand shown
# T3 sequence: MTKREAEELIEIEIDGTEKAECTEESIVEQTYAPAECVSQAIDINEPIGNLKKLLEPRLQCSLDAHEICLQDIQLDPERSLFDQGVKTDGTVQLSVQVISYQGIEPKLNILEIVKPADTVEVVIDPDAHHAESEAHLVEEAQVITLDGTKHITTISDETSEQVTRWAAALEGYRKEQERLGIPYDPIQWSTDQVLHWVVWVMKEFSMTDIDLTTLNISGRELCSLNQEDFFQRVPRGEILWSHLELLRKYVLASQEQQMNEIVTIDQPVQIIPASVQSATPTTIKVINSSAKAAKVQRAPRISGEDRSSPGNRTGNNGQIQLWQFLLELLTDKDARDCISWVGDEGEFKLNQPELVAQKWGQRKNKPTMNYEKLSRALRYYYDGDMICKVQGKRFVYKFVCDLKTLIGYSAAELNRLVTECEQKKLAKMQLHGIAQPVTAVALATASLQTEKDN
# In short: as §1
# ERG = molecular target: T4, ERG (Homo sapiens, UniProt P11308 1-479); conditions: protein: recombinant; tags: N-terminal GST; dsDNA, one strand shown
# T4 sequence: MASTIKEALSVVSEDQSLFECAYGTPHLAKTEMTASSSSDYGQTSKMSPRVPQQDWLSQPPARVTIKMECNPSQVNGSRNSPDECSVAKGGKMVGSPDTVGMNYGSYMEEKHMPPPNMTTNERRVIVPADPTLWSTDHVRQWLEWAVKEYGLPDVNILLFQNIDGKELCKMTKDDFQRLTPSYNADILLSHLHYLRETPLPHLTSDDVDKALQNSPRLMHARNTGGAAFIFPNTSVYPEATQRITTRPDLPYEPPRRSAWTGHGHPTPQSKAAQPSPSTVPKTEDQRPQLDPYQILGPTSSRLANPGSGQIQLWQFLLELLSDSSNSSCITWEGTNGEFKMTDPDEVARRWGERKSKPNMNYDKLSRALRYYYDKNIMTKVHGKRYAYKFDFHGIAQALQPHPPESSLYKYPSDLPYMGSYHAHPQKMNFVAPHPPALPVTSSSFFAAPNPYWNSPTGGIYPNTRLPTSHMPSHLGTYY
# In short: as §1
# ELF1 = ELF1 (Homo sapiens, UniProt P32519 1-619); conditions: protein: recombinant; tags: N-terminal GST; dsDNA, one strand shown
# ELF1, sequence (P32519 whole entry): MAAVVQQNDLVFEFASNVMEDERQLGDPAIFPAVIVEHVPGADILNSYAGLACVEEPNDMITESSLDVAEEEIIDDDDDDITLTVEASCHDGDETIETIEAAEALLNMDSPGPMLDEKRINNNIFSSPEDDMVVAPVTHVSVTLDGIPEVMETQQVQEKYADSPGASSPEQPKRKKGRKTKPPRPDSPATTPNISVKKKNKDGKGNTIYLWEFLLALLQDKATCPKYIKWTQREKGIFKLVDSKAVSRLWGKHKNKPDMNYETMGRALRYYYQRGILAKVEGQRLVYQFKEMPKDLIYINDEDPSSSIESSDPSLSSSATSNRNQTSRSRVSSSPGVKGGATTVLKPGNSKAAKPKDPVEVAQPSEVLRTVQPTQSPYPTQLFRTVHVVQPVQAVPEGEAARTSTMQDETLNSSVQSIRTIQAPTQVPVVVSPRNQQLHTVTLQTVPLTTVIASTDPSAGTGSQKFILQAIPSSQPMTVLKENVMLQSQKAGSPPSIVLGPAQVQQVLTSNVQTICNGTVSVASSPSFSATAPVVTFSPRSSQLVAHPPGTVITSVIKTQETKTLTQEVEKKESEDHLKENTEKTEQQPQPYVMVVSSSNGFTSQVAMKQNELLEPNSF
# In short: as §1
# EHF = molecular target: T5, EHF (Homo sapiens, UniProt Q9NZC4 1-300); conditions: protein: recombinant; tags: N-terminal GST; dsDNA, one strand shown
# T5 sequence: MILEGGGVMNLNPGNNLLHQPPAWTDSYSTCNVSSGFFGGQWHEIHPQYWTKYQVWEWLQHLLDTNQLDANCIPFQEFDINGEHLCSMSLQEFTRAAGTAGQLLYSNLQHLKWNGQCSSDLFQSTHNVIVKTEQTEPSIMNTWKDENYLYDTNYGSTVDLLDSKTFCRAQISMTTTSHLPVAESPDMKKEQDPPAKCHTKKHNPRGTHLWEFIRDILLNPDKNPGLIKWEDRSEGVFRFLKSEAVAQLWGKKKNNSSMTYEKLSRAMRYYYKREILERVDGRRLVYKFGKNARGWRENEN
# In short: as §1
# SPI1 = SPI1 (Homo sapiens, UniProt P17947 1-270); conditions: protein: recombinant; tags: N-terminal GST; dsDNA, one strand shown
# In short: as §1
# SPIB = SPIB (Homo sapiens, UniProt Q01892 1-262); conditions: protein: recombinant; tags: N-terminal GST; dsDNA, one strand shown
# SPIB, sequence (Q01892 whole entry): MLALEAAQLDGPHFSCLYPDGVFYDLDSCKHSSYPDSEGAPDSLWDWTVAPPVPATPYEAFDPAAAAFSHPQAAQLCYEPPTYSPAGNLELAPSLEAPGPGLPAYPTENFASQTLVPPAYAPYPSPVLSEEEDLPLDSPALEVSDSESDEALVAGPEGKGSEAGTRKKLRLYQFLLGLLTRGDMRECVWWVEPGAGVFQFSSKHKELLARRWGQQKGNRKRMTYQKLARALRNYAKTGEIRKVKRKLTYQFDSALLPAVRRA
# In short: as §1
# ELK3 = molecular target: T6, ELK3 (Homo sapiens, UniProt P41970 1-407); conditions: protein: recombinant; tags: N-terminal GST; dsDNA, one strand shown
# T6 sequence: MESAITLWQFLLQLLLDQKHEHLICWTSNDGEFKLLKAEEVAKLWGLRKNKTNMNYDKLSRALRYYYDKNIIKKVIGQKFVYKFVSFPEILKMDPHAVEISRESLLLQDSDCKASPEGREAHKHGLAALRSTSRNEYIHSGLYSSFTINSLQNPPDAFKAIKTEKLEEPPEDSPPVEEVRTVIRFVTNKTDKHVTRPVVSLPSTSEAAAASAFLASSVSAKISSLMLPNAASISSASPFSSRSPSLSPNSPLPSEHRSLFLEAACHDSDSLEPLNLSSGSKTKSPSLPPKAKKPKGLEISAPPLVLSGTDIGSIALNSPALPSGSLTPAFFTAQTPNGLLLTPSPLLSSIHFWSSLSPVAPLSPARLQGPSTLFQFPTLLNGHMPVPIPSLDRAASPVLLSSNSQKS
# In short: as §1
# FEV = molecular target: T7, FEV (Homo sapiens, UniProt Q99581 1-238); conditions: protein: recombinant; tags: N-terminal GST; dsDNA, one strand shown
# T7 sequence: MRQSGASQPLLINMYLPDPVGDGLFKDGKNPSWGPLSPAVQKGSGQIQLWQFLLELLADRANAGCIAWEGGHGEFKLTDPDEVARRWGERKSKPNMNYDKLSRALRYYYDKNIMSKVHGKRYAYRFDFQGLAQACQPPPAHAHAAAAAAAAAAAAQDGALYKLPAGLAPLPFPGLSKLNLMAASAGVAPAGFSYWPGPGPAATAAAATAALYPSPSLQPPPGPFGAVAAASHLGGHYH
# In short: as §1
# ETV5 = ETV5 (Homo sapiens, UniProt P41161 1-510); conditions: protein: recombinant; tags: N-terminal GST; dsDNA, one strand shown
# ETV5, sequence (P41161 whole entry): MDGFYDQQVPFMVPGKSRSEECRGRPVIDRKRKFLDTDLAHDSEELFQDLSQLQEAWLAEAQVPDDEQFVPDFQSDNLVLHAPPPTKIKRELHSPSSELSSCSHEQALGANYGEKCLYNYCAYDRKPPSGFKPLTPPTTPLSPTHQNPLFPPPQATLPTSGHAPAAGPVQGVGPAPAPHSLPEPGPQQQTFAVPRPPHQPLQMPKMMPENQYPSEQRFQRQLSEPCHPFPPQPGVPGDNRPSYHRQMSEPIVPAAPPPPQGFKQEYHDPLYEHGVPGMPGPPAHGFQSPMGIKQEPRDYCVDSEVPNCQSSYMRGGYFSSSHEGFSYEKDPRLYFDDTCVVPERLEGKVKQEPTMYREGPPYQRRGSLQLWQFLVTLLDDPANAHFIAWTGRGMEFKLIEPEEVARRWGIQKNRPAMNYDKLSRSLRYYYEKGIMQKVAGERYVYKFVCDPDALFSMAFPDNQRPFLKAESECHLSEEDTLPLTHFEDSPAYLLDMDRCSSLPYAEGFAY
# In short: as §1
# HSF1 = HSF1 (Homo sapiens, UniProt Q00613 1-529); conditions: protein: recombinant; tags: N-terminal GST; chain copies: 3; dsDNA, one strand shown
# HSF1, sequence (Q00613 whole entry): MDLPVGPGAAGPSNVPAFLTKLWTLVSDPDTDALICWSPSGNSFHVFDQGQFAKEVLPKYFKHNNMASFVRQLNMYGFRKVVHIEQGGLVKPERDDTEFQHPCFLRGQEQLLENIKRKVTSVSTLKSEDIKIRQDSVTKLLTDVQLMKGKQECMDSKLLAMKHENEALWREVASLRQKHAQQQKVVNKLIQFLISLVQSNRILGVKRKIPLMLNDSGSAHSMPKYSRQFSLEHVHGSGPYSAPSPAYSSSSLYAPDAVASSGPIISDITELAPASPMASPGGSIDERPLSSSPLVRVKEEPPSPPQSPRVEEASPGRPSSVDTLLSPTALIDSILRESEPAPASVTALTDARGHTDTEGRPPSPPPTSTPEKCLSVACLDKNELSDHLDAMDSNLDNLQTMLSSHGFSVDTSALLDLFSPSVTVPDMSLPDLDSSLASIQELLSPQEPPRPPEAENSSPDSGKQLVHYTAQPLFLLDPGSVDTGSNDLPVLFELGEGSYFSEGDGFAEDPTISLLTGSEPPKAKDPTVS
# In short: as §1
# SPIC = molecular target: T8, SPIC (Homo sapiens, UniProt Q8N5J4 1-248); conditions: protein: recombinant; tags: N-terminal GST; dsDNA, one strand shown
# T8 sequence: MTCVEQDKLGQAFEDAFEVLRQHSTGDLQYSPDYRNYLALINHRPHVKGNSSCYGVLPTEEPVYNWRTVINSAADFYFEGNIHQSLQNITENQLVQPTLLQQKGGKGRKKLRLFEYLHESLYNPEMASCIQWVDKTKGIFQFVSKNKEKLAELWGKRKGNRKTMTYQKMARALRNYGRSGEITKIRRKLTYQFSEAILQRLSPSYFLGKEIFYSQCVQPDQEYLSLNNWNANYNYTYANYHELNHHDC
# In short: as §1
# ELF4 = ELF4 (Homo sapiens, UniProt Q99607 1-663); conditions: protein: recombinant; tags: N-terminal GST; dsDNA, one strand shown
# ELF4, sequence (Q99607 whole entry): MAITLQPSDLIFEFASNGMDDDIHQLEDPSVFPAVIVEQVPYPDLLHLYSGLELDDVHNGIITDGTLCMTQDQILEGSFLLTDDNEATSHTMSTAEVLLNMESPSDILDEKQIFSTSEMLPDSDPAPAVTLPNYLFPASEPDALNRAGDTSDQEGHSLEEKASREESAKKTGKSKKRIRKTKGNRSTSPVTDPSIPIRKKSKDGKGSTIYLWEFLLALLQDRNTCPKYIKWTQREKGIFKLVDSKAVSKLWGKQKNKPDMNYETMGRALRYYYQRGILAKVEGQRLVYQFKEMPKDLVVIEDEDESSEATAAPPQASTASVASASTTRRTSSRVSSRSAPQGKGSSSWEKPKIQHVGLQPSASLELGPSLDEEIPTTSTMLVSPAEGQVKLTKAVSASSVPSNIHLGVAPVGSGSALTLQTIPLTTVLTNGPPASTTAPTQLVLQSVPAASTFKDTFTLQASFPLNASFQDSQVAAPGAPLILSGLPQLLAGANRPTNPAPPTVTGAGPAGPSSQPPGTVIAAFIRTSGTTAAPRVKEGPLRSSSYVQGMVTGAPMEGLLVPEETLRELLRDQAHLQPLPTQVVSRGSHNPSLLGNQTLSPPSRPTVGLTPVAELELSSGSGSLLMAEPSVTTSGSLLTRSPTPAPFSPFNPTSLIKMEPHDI
# In short: as §1
# ELK4 = molecular target: T9, ELK4 (Homo sapiens, UniProt P28324-2 1-405); conditions: protein: recombinant; tags: N-terminal GST; dsDNA, one strand shown
# T9 sequence: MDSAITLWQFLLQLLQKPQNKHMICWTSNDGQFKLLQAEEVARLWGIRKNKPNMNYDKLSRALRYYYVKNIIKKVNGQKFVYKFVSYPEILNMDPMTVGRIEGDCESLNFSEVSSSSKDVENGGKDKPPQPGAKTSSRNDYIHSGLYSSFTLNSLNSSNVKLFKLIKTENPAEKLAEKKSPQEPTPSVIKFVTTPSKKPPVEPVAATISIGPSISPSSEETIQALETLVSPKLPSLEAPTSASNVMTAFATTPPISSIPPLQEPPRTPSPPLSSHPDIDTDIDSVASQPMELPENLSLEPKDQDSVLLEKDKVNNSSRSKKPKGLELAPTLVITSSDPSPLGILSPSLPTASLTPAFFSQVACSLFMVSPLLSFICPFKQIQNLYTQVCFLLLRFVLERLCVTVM
# In short: as §1
# ETV2 = molecular target: T10, ETV2 (Homo sapiens, UniProt O00321 1-342); conditions: protein: recombinant; tags: N-terminal GST; dsDNA, one strand shown
# T10 sequence: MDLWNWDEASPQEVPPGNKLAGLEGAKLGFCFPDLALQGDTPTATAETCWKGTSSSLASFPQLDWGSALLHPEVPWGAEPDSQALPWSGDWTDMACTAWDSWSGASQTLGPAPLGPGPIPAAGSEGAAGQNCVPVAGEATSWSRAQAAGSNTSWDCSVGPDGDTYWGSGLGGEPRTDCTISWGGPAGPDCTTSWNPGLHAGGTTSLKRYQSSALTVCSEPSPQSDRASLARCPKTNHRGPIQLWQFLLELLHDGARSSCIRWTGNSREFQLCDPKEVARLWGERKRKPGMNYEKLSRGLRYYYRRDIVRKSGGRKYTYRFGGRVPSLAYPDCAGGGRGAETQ
# In short: as §1
# ELF3 = molecular target: T11, ELF3 (Homo sapiens, UniProt P78545 1-371); conditions: protein: recombinant; tags: N-terminal GST; dsDNA, one strand shown
# T11 sequence: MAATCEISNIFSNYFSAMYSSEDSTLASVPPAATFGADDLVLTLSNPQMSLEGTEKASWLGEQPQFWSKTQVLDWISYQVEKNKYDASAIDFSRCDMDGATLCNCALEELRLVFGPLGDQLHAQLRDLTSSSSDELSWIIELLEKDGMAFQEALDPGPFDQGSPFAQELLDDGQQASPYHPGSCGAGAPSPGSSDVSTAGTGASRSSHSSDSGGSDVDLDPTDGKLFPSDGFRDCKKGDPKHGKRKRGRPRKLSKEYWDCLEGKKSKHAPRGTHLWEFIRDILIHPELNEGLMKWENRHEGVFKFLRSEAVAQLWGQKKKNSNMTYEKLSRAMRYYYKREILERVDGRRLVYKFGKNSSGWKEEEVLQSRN
# In short: as §1
# CRX = CRX (Homo sapiens, UniProt O43186 1-299); conditions: protein: recombinant; tags: N-terminal GST; dsDNA, one strand shown
# CRX, sequence (O43186 whole entry): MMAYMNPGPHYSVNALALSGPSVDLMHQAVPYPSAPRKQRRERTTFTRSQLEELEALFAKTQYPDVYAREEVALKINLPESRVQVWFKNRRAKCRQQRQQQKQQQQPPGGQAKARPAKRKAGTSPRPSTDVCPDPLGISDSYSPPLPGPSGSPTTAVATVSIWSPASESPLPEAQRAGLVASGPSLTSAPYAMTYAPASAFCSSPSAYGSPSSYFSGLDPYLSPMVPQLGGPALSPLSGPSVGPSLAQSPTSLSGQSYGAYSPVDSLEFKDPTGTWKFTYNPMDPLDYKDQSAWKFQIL
# In short: as §1
# ETV1 = ETV1 (Homo sapiens, UniProt P50549 1-477); conditions: protein: recombinant; tags: N-terminal GST; dsDNA, one strand shown
# ETV1, sequence (P50549 whole entry): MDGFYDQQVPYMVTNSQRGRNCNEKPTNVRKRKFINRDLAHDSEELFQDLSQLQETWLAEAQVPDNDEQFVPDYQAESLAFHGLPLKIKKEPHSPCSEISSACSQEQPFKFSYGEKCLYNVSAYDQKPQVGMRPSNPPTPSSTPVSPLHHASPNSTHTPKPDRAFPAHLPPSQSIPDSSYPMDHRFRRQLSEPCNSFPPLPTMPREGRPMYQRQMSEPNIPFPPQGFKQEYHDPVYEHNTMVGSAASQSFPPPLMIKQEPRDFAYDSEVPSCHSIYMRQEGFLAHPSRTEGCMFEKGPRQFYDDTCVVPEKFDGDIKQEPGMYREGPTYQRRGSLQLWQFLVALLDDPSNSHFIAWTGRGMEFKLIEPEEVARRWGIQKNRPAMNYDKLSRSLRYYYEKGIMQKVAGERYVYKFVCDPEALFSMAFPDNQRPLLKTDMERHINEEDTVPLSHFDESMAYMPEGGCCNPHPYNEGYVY
# In short: as §1
sequence,measurement,setting,value
CCTCCG,binding signal,FLI1,"1.18 fold enrichment (6-mer frequency, TF over GST control)"
same,binding signal,ELK1,"1.55 fold enrichment (6-mer frequency, TF over GST control)"
same,binding signal,GABPA,"1.41 fold enrichment (6-mer frequency, TF over GST control)"
same,binding signal,ERG,"1.35 fold enrichment (6-mer frequency, TF over GST control)"
same,binding signal,ELF1,"1.32 fold enrichment (6-mer frequency, TF over GST control)"
same,binding signal,EHF,"1.24 fold enrichment (6-mer frequency, TF over GST control)"
same,binding signal,SPI1,"1.41 fold enrichment (6-mer frequency, TF over GST control)"
same,binding signal,SPIB,"1.48 fold enrichment (6-mer frequency, TF over GST control)"
same,binding signal,ELK3,"1.38 fold enrichment (6-mer frequency, TF over GST control)"
same,binding signal,FEV,"1.45 fold enrichment (6-mer frequency, TF over GST control)"
same,binding signal,ETV5,"1.34 fold enrichment (6-mer frequency, TF over GST control)"
same,binding signal,HSF1,"1.01 fold enrichment (6-mer frequency, TF over GST control)"
same,binding signal,SPIC,"1.62 fold enrichment (6-mer frequency, TF over GST control)"
same,binding signal,ELF4,"1.38 fold enrichment (6-mer frequency, TF over GST control)"
same,binding signal,ELK4,"1.36 fold enrichment (6-mer frequency, TF over GST control)"
same,binding signal,ETV2,"1.33 fold enrichment (6-mer frequency, TF over GST control)"
same,binding signal,ELF3,"1.32 fold enrichment (6-mer frequency, TF over GST control)"
same,binding signal,CRX,"1.07 fold enrichment (6-mer frequency, TF over GST control)"
same,binding signal,ETV1,"1.4 fold enrichment (6-mer frequency, TF over GST control)"
